We go through eight compounds from PubChem BioAssay.

Experiment [1] can be described thus: inhibitors of TNFa-induced NFkB p65 translocation, primary screen, imaging, HUVEC, MLSMR starter and 10KST1 sets (AID 438;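 active means inhibition above 20% together with a positive visual image hit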;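 further: compound added about 3h40 before a 20 min TNFalpha stimulation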;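 on inhibition: signal is the nuclear over cytoplasmic p65 intensity ratio per well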). As to conditions: HUVEC TNFa-induced p65 nuclear translocation; cell count: measured here: nuclei count (cytotoxicity indicator), at 2.08 µM; inhibition: at 2 µM, stronger effect = higher value, 0% TNFa-plus-vehicle, 100% no-TNFa wells.
A short description of experiment [2]: reduction of polyQ htt aggregates in cells – imaging, exon1htt(103Q)mCFP cells, high-content imaging, primary screen (AID 483;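 active means visual image review flags a hit and inhibition of aggregation exceeds 20%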;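 further: compound exposure lasted 3 days before fixation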;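 on nuclei count: percent of the per-plate median nuclei count of sample wells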). To be noted: exon1htt(103Q)mCFP cell line, aggregate imaging, at 2 µM; inhibition of aggregation: stronger effect = higher value; nuclei count: measured here: cell count, toxicity.
Experiment [3] can be described thus: endothelial E-selectin expression blockers – imaging, HUVEC, immunofluorescence, MLSMR starter and 10KST1 sets, primary screen (AID 487;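 active means visually confirmed hit in the image check and inhibition above 20%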;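 on inhibition: signal is fraction of cell area covered by stained E-selectin grains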;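 on nuclei count: 100% = median nuclei count of all wells on the same plate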). As to conditions: HUVEC TNFalpha-induced E-selectin immunofluorescence imaging, at 2 µM; inhibition: stronger effect = higher value; nuclei count: measured here: cell number, toxicity.
Experiment [4] addresses Voltage-gated potassium channel subunit beta-2 (Rattus norvegicus) (UniProt P62483). Description: inhibitors of rat Kvbeta2 reductase activity – biochemical, NADPH fluorescence, primary screen (AID 622;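 active means fluorescence slope higher than the sample average by over 3 SD, cut at about -0.22 in these data, passing the limit was not always enough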;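 further: slope of raw intensity against log time taken from 70 to 1610 s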). As to conditions: recombinant KvBeta, 4-cyanobenzaldehyde reduction, at 10 µM, stronger effect = higher value.
Experiment [5] has the same target. Kind of experiment: enhancers of rat Kvbeta2 NADPH turnover – biochemical, NADPH fluorescence, primary screen (AID 623;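 active means NADPH fluorescence slope more negative than the mean of all samples by about 3 SD, 99.7% confidence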;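 further: fluorescence intensity change per second fitted from 20 to 320 s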). As to conditions: Recombinant KvBeta, NADPH fluorescence decrease slope, 10 min; at 10 µM; stronger effect = lower value.
The target of experiment [6] is Alpha-2C adrenergic receptor (Homo sapiens) (UniProt P18825). Description: compounds altering alpha2C-coupled GIRK flux – cell-based, HEK293 alpha2C/GIRK1/2, thallium flux, primary screen (AID 624).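 Further: slope of fluorescence ratio to pre-addition baseline per second over 15 to 24 s.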 As to conditions: thallium flux BTC fluorescence, at 10 µM, actives lie on both sides.
Chain of Alpha-2C adrenergic receptor (Homo sapiens) (P18825 whole entry, looked up): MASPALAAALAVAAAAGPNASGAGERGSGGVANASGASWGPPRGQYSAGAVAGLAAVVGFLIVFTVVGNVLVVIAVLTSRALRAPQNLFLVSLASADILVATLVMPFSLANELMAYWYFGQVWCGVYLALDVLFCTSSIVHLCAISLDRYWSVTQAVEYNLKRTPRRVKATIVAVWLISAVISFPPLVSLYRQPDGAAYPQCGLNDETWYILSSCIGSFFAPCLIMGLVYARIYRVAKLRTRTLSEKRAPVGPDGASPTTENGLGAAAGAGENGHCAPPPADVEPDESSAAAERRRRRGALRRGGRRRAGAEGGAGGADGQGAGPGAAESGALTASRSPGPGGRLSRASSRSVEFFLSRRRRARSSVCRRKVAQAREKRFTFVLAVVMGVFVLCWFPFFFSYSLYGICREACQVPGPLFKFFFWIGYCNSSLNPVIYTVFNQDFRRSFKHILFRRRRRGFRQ
The nature of experiment [7]: blockers of RIG-like receptor reporter activation – cell-based, Sendai virus stimulus, luciferase, 10K MLSCN set, TLR/RLR signaling modifier project, primary screen (AID 602276;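 active means inhibition at or above 50% at 10 µM; inactive means inhibition below 50%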;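 further: firefly luciferase from ISG56 promoter only with Renilla not read in this screen; 0% = Sendai virus plus DMSO and 100% = medium plus DMSO without virus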). As to conditions: HEK293 RL24 IRF3 luciferase reporter, at 10 µM, stronger effect = higher value. For orientation: A reporter such as luciferase makes a cellular process visible.
A short description of experiment [8]: TLR3 IRF3 reporter activation blockers – cell-based, poly I:C stimulus, luciferase, 10K MLSCN set, primary screen (AID 602277;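 active means inhibition of the reporter signal at or above 50%; inactive means inhibition below 50%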). To be noted: HEK293-TLR3 RL24 IRF3 luciferase reporter, at 10 µM, stronger effect = higher value.

What is called inhibition is the relative decrease from the control value, in per cent.

Calls of active or inactive are those of the source.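 How the source made its calls, unless noted: active means fluorescence slope after compound addition differing from the mean of all screened samples at 99.7% confidence, in either direction; inactive means the rest.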

Chain of Voltage-gated potassium channel subunit beta-2 (Rattus norvegicus) (P62483 whole entry, looked up): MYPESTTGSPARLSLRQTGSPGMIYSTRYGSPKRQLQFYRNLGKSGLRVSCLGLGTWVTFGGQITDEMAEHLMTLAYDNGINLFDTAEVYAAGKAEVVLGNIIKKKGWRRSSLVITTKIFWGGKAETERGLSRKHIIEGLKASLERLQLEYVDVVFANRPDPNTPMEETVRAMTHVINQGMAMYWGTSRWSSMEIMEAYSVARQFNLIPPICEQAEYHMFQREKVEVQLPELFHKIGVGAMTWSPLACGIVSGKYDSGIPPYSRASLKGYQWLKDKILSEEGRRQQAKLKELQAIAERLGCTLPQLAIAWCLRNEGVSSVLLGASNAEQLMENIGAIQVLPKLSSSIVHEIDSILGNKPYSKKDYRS

On to `CCOC(=O)c1oc2ccccc2c1NC(=O)c1cccc(OC)c1OC`, for which the cell count in experiment [1] stood at 553. For the same compound, the inhibition was -14.1% (inactive) in experiment [1], 23.6% (inactive) in experiment [3], -0.203% (inactive) in experiment [7] and -6.33% (inactive) in experiment [8]. In experiment [2], the inhibition of aggregation is -13% (inactive). Further, the nuclei count amounted to 104% in experiment [2] and 82.8% in experiment [3]. Besides, the fluorescence slope in experiment [4] was -0.616 (inactive). Besides, the NADPH fluorescence slope in experiment [5] is -1.9e-05 (inactive). The slope in experiment [6] was 0.00654 (inactive).

In the case of `Nc1c(S(=O)(=O)c2cccs2)c2nc3ccccc3nc2n1CC1CCCO1` (stereo not drawn), in experiment [1], the cell count was determined as 667. For the same compound, the inhibition in experiment [1] was -7.3% (inactive); in experiment [3], -71.1% (inactive); in experiment [7], 10.7% (inactive); in experiment [8] it was 35.1% (inactive). Further, in experiment [2], the inhibition of aggregation is -6% (inactive). Besides, the nuclei count in experiment [2] was 117%; in experiment [3], 141%. In experiment [4], the fluorescence slope is -0.0861 (active). Besides, in experiment [5], the NADPH fluorescence slope was 2.8e-06 (inactive). Moreover, in experiment [6], the slope is 0.00409 (inactive).

In the case of `O=C(CSc1n[nH]c(-c2cccs2)n1)N1CCN(S(=O)(=O)c2ccccc2)CC1`, the cell count in experiment [1] was 785. In addition, the inhibition in experiment [1] is 13.3% (inactive); in experiment [3], -77% (inactive); in experiment [7], 17% (inactive); in experiment [8], 28.7% (inactive). The inhibition of aggregation in experiment [2] is 4.1% (inactive). The nuclei count in experiment [2] amounted to 104%; in experiment [3] it was 140%. Moreover, the fluorescence slope in experiment [4] is -0.639 (inactive). The NADPH fluorescence slope in experiment [5] was 3e-05 (inactive). Besides, in experiment [6], the slope is 0.0053 (inactive).

As for `COc1ccccc1OCCOCCn1cnc2ccccc2c1=O`, the cell count in experiment [1] amounted to 561. Besides, the inhibition was -2.8% (inactive) in experiment [1], 2.6% (inactive) in experiment [3], 10.3% (inactive) in experiment [7] and 12.5% (inactive) in experiment [8]. In addition, the inhibition of aggregation in experiment [2] is 24.9% (inactive). In addition, the values for the nuclei count in experiment [2] and in experiment [3] were 79.3% and 94.4%, respectively. The fluorescence slope in experiment [4] is -0.488 (inactive). For the same compound, the NADPH fluorescence slope in experiment [5] was -4.9e-05 (inactive). In experiment [6], the slope was 0.00575 (inactive).

Regarding `COc1cccc(N2CCN(Cc3cccnc3)CC2)c1`, the cell count in experiment [1] was determined as 621. For the same compound, the inhibition was -1% (inactive) in experiment [1], 15.6% (inactive) in experiment [3], 6.56% (inactive) in experiment [7] and 11.4% (inactive) in experiment [8]. In addition, the inhibition of aggregation in experiment [2] was -21.4% (inactive). Further, the values for the nuclei count in experiment [2] and in experiment [3] were 96.6% and 87.2%, respectively. For the same compound, the fluorescence slope in experiment [4] was -0.364 (inactive). For the same compound, in experiment [5], the NADPH fluorescence slope was -6e-05 (inactive). For the same compound, in experiment [6], the slope is 0.00629 (inactive).

Consider `COc1ccc2cc(CN(CCO)C(=O)c3ccccc3F)c(=O)[nH]c2c1`, for which, in experiment [1], the cell count came to 474. Further, the inhibition was 9.4% (inactive) in experiment [1], -93% (inactive) in experiment [3], -11.1% (inactive) in experiment [7] and -5.69% (inactive) in experiment [8]. Besides, in experiment [2], the inhibition of aggregation was -16% (inactive). The nuclei count in experiment [2] turned out to be 108%; in experiment [3], 110%. Also, the fluorescence slope in experiment [4] is -0.496 (inactive). Further, in experiment [5], the NADPH fluorescence slope is 5.3e-06 (inactive). Also, in experiment [6], the slope is 0.00191 (inactive).

Turning to `CC(=O)SCCC(=O)Nc1ccccc1`, the cell count in experiment [1] turned out to be 646. Besides, the inhibition in experiment [1] is -1.4% (inactive); in experiment [3] it was -61.7% (inactive); in experiment [7], 20.3% (inactive); in experiment [8] it was 28.9% (inactive). Moreover, the inhibition of aggregation in experiment [2] is -12.1% (inactive). The nuclei count is 122% in experiment [2] and 108% in experiment [3]. Besides, in experiment [4], the fluorescence slope was -0.498 (inactive). Moreover, the NADPH fluorescence slope in experiment [5] was 3.1e-06 (inactive). In addition, in experiment [6], the slope was 0.00709 (inactive).

Consider `O=C(Cn1cnc2c(cnn2-c2ccc(F)cc2)c1=O)N1CCCc2ccccc21`, for which the cell count in experiment [1] came to 427. Further, the inhibition in experiment [1] was 1.5% (inactive); in experiment [3] it was -61.6% (inactive); in experiment [7] it was 11.3% (inactive); in experiment [8], 6.11% (inactive). Further, the inhibition of aggregation in experiment [2] was 2.1% (inactive). Further, the nuclei count in experiment [2] turned out to be 104%; in experiment [3] it was 110%. For the same compound, in experiment [4], the fluorescence slope was -0.628 (inactive). Further, in experiment [5], the NADPH fluorescence slope is -5.2e-05 (inactive). Moreover, the slope in experiment [6] is 0.00385 (inactive).
